# Screening results as filed in PubChem.
# rCAG RNA binder – binders of r(CAG) RNA repeats, primary screen, biochemical, fluorescence; inhibition, % at 3 µM; r(CAG) RNA repeat, TO-PRO-1 dye displacement fluorescence; 370,000 compounds, 1.3% hits; AID 651821, 2012;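 active means inhibition above the plate cutoff, the mean of all test compounds on that plate plus 3 SD, cut at about 35% in these data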;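 further: 0% = DMSO alone and 100% = 100 µM mitoxantrone as full dye displacement; higher means more dye released from RNA so lower well fluorescence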
# PAFAH1B2 inh – PAFAH1B2 enzyme inhibitors, primary screen, biochemical, fluorescence polarization, human; 340,000 compounds, 1.2% hits; inhibition, % at 3.39 µM; recombinant PAFAH1B2, FP-rhodamine activity probe; Platelet-activating factor acetylhydrolase IB subunit alpha2 (Homo sapiens), P68402;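 active means inhibition above the mean of all tested compounds plus 3 SD, cut at about 24% in these data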;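 further: 0% = enzyme with DMSO and 100% = wells lacking PAFAH1B2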
# Target sequence (P68402 whole entry, looked up): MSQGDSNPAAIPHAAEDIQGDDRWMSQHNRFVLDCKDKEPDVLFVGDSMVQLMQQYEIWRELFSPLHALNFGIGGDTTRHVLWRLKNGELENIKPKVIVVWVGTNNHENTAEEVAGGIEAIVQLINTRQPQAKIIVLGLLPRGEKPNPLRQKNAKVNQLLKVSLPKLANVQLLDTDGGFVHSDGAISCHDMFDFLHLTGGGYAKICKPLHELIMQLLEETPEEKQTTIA
# ZTA counter – blocks Epstein-Barr virus ZTA, an EBNA-1 counter-screen | inhibition, % at 11 µM | 320,000 compounds, 0.15% hits | P03206 | ZTA-DNA binding, fluorescence polarization | AID 2234; in the data active means inhibition above about 33%
# Target sequence (P03206 whole entry, looked up): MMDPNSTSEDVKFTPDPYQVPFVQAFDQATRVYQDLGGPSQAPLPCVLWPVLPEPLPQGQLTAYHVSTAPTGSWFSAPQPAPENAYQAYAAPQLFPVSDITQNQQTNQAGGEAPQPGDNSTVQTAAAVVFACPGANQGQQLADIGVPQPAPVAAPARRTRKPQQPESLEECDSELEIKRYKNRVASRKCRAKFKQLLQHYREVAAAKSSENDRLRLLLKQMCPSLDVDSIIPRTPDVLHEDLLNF
# PAFAH1B3 inh – PAFAH1B3 enzyme inhibitors, primary screen, biochemical, fluorescence polarization, human | 340,000 compounds, 0.28% hits | AID 492972, 2010 | inhibition, % at 3.39 µM | recombinant PAFAH1B3, FP-rhodamine probe | Platelet-activating factor acetylhydrolase IB subunit alpha1 (Homo sapiens), Q15102;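 active means inhibition above the screen-wide average of all tested compounds plus 3 SD, cut at about 25% in these data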;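 further: 0% = enzyme with DMSO only and 100% = wells lacking PAFAH1B3 protein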
# Target sequence (Q15102 whole entry, looked up): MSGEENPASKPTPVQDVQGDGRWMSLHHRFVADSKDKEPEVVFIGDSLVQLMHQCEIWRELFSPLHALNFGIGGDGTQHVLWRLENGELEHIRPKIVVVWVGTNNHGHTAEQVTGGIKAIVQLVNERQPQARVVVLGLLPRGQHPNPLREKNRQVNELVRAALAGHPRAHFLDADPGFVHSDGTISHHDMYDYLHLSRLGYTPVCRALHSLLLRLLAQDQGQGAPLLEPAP
# EBNA-1 inh – EBNA-1 DNA-binding inhibitors, primary screen, biochemical, fluorescence polarization | inhibition, % at 14.8 µM | 300,000 compounds, 0.34% hits | AID 1950, 2009; in the data active means inhibition above about 28%
# PAFAH2 inh – PAFAH2 enzyme inhibitors, primary screen, biochemical, fluorescence polarization, human; AID 492956, 2010; inhibition, % at 3.39 µM; Platelet-activating factor acetylhydrolase 2, cytoplasmic (Homo sapiens), Q99487; 340,000 compounds, 0.99% hits; recombinant PAFAH2, FP-rhodamine activity probe;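 active means inhibition above the mean over all tested compounds plus 3 SD, cut at about 30% in these data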;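 further: inhibitors block probe labeling of enzyme so polarization drops; 0% = enzyme with DMSO and 100% = wells lacking PAFAH2 protein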
# rCAG binder conf – small molecules binding CAG repeat RNA – biochemical, fluorescence, confirmation. r(CAG) RNA repeat, TO-PRO-1 dye displacement fluorescence. shares compounds with rCAG RNA binder. 4,300 compounds, 70% hits. inhibition, % at 3 µM;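 active means inhibition above a per-plate cutoff, the mean inhibition of sample wells plus 3 SD, cut at about 35% in these data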;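 further: loss of TO-PRO-1 fluorescence as compound displaces dye from 1x1 AA loop RNA; 0% = DMSO only wells and 100% = 100 µM mitoxantrone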
# DNA CAG counter – displacement of TO-PRO-1 from CAG DNA duplex, counter-screen for rCAG RNA repeat binder project, biochemical, fluorescence, TO-PRO-1 dye, d(CAG) DNA oligo; shares compounds with rCAG RNA binder; d(CAG) DNA oligo TO-PRO-1 dye displacement; inhibition, % at 3 µM; 4,300 compounds, 94% hits;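 active means inhibition above its plate's cutoff, the mean test-well inhibition plus 3 SD, cut at about 4.8% in these data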;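 further: 0% = DNA dye mix with DMSO and 100% = 100 µM mitoxantrone; hits displace the dye from DNA and so lower well fluorescence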
# dCAG dye DR – inhibitors of DNA CAG/GTC TO-PRO-1 complex, dose response, counter-screen for rCAG RNA repeat binder project, biochemical, fluorescence, TO-PRO-1 dye | 250 compounds, 20% hits | IC50, µM | AID 686960, 2013 | DNA CAG/GTC duplex TO-PRO-1 dye displacement fluorescence | shares compounds with rCAG RNA binder; in the data active means IC50 below about 10 µM
# * marks the source's active call; other numbers are inactive results; i = inactive; . = no result given. Only some compounds are listed: those with a hit (about 2.9% of all), similar ones and a draw of the others.
SMILES,rCAG RNA binder,PAFAH1B2 inh,ZTA counter,PAFAH1B3 inh,EBNA-1 inh,PAFAH2 inh,rCAG binder conf,DNA CAG counter,others
C=CCc1cc(C=O)cc(OCC)c1O,-1,-1,-16,-2,-15,7,.,.,
Cc1ccc2c(c1)C(CS(=O)(=O)NCc1ccc(F)cc1)NC2 (stereo not drawn),7,.,.,.,.,.,.,.,
Cc1[nH]n(-c2ccccc2)c(=O)c1N=Nc1ccccc1O,40*,3,.,17,.,23,27,13*,
CC(Oc1ccccc1Cl)C(=O)Nc1ccc(S(=O)(=O)Nc2nccs2)cc1 (stereo not drawn),54*,-4,2,1,0,6,54*,13*,
O=C(Nc1ccc(C(=O)O)cc1)/C(=C\c1ccc([N+](=O)[O-])cc1)NC(=O)c1ccc(Br)cc1,44*,-1,-8,3,-6,3,26,7.0*,
CC(NC(=O)COC(=O)Cc1ccc(Cl)cc1)c1ccccc1 (stereo not drawn),0,12,.,-3,.,4,.,.,
CCc1c(C)sc2nc3c(C(=O)N4CCOCC4)cc(C(=O)c4ccccc4O)cn3c(=O)c12,8,-5,10,-1,-2,-8,.,.,
COc1ccc(C2=NN(C(=O)COC(=O)c3ccc(NC(=O)CC#N)cc3)C(c3ccco3)C2)cc1 (stereo not drawn),35*,-22,3,-40,.,-49,23,18*,
Cc1cc(C(c2ccc(C)o2)c2ccc(C)o2)c(O)c([N+](=O)[O-])c1,54*,2,-2,-2,8,5,18,8.5*,
O=C(Nc1ccccc1C(F)(F)F)OCCCN1CCC2(CCC(c3ccccc3)CC2)C1=O (stereo not drawn),3,.,.,.,.,.,.,.,
O=C(COc1ccc(Br)cc1)N(Cc1nnc(-c2ccccc2Cl)o1)C1CC1,0,.,.,.,.,.,.,.,
O=C(COC(=O)c1cc(=O)c2ccccc2o1)NC1CCCC1,1,3,-9,-3,-6,8,.,.,
COc1ccc(C2=NN(c3nc4ccccc4s3)C(=O)/C2=C\N(C)C)cc1,46*,8,15,8,11,25,38*,13*,
CC(C)(C)c1ccc(S(=O)(=O)NC(=O)C2(C)CCN2C(=O)C2(c3ccc(Cl)cc3)CC2)cc1 (stereo not drawn),71*,.,.,.,.,.,59*,21*,
N#C/C(=C\c1ccc(-c2ccc(F)cc2)o1)C(=O)Nc1nc(-c2cccs2)cs1,36*,-1,-4,-2,-1,-4,22,11*,
Cc1cc(NS(=O)(=O)c2ccc(NC(=O)CCCOc3ccc(Cl)cc3)cc2)no1,50*,17,16,-1,3,1,34,10*,
Cc1ccccc1S(=O)(=O)Nc1nc2ccccc2nc1N1CCc2ccccc2C1,35*,1,11,-1,7,11,45*,15*,
COc1cc(C(=O)Nc2ccc(S(=O)(=O)Nc3cc(C)nc(C)n3)cc2)cc(OC)c1OC,7,7,-4,3,2,9,.,.,
CC(=O)Nc1ccc(NC(=O)CSc2nnc(-c3cccs3)o2)cc1,4,.,.,.,.,.,.,.,
C#CCNC(=O)C[C@@H]1C(=O)N(CCc2ccc(Cl)cc2)/C2=C/CCCCC[C@@]21C(=O)OCC,2,.,.,.,.,.,.,.,
CCCc1ccc(C(C)NC(=S)NCc2ccc(F)cc2)cc1 (stereo not drawn),-4,15,1,5,4,-7,.,.,
CC(C)CCNc1nc2ccccc2nc1NS(=O)(=O)c1cccs1,56*,10,29,10,1,2,33,5.5*,
O=C(Nc1nncs1)c1cc(-c2ccco2)nc2ccccc12,48*,2,.,9,.,7,16,7.1*,
CCN(CC)S(=O)(=O)c1ccc(C(=O)Nc2cc(S(=O)(=O)N3CCOCC3)ccc2O)cc1,36*,10,.,11,.,33*,32,6.9*,
O=C(O)C1=CC[C@@H](c2ccc(Cl)cc2)N(S(=O)(=O)c2ccc(Cl)cc2)[C@H]1c1ccc(Br)cc1,85*,88*,.,3,.,-7,88*,58*,
SMILES,rCAG RNA binder,PAFAH1B2 inh,ZTA counter,PAFAH1B3 inh,EBNA-1 inh,PAFAH2 inh,rCAG binder conf,DNA CAG counter,others
CCCCCCCCOC(=O)c1cc([N+](=O)[O-])c(Sc2ncnc3nc[nH]c23)c([N+](=O)[O-])c1,38*,14,.,16,.,0,40*,19*,
CCN(CC)c1nc(N)c2c(N)n(-c3ccccc3C)c(=S)c(C#N)c2c1C#N,98*,25*,-3,12,19,43*,93*,69*,
CC1CCCC(NC(=O)COC(=O)c2ccc(Br)o2)C1C (stereo not drawn),-1,7,.,6,.,27,.,.,
CCCc1nn2c(=O)c(C(c3cccc(Cl)c3)c3c(O)nc4sc(CCC)nn4c3=O)c(O)nc2s1,39*,8,0,14,-7,16,51*,16*,
O=C(CSc1nnc(-c2cccnc2)n1-c1ccc(Cl)cc1)Nc1ccc(S(=O)(=O)Nc2nccs2)cc1,59*,.,.,.,.,.,63*,22*,
COc1ccc(NC(=O)CC2Nc3ccccc3NC2=O)c([N+](=O)[O-])c1 (stereo not drawn),2,1,-9,4,5,0,.,.,
CC(C)Oc1cccc(-c2n[nH]c(=S)n2N=Cc2ccc(OCc3ccccc3)cc2)c1,51*,.,.,.,.,.,52*,26*,
COc1ccc(CCNC(=O)COC(=O)/C=C/c2cccc(F)c2)cc1,-3,8,.,7,.,24,.,.,
N#Cc1c(SCC(=O)Nc2ccccc2C(F)(F)F)sc2c(O)cc(=O)[nH]c12,50*,6,-5,9,-14,7,15,6.3*,
COc1cc(C(=O)NNC(=O)/C=C/c2ccccc2)cc(OC)c1OC,4,0,.,6,.,-1,.,.,
COc1ccc(S(=O)(=O)Oc2ccc3ccccc3c2)cc1,0,7,-7,12,-9,2,.,.,
O=C(O)c1cc(-c2c[nH]c3ccccc23)nc2ccc3ccccc3c12,52*,5,13,-5,8,5,45*,11*,
